# Reference: PubChem BioAssay (NCI)
# The panel holds about 83,000 compounds, 20% with a hit somewhere; the sample as a whole holds those more often.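 Plates (96-well) were seeded with cells, treated with compound at one concentration, and incubated for 48 hours before percent growth was determined.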 Values without a mark were called inactive. Calls of active or inactive are those of the source. The calls were made as follows: active = growth percent below 10; inactive = the rest.
# Tests used:
# Assay in all cases: NCI-60 one-dose screen, 48 h (100 = growth as untreated, 0 = no growth, -100 = all killed)
# Settings in all cases: 10 µM unless noted
# SK-MEL-2 melanoma = system: SK-MEL-2 melanoma
# SN12C renal = system: SN12C renal
# UO-31 renal = system: UO-31 renal
# TK-10 renal = system: TK-10 renal
# ACHN renal = system: ACHN renal
# CAKI-1 renal = system: CAKI-1 renal
# A498 renal = system: A498 renal
# CCRF-CEM leukemia = system: CCRF-CEM leukemia
# MOLT-4 leukemia = system: MOLT-4 leukemia
# SR leukemia = system: SR leukemia
# RPMI-8226 leukemia = system: RPMI-8226 leukemia
# OVCAR-8 ovarian = system: OVCAR-8 ovarian
# OVCAR-5 ovarian = system: OVCAR-5 ovarian
# OVCAR-4 ovarian = system: OVCAR-4 ovarian
# SK-OV-3 ovarian = system: SK-OV-3 ovarian
# IGROV1 ovarian = system: IGROV1 ovarian
# OVCAR-3 ovarian = system: OVCAR-3 ovarian
# HS 578T breast = system: HS 578T breast
# NCI/ADR-RES ovarian = system: NCI/ADR-RES ovarian
SMILES,growth (SK-MEL-2 melanoma),growth (SN12C renal),growth (UO-31 renal),growth (TK-10 renal),growth (ACHN renal),growth (CAKI-1 renal),growth (A498 renal),growth (CCRF-CEM leukemia),growth (MOLT-4 leukemia),growth (SR leukemia),growth (RPMI-8226 leukemia),growth (OVCAR-8 ovarian),growth (OVCAR-5 ovarian),growth (OVCAR-4 ovarian),growth (SK-OV-3 ovarian),growth (IGROV1 ovarian),growth (OVCAR-3 ovarian),growth (HS 578T breast),growth (NCI/ADR-RES ovarian)
CC(O)C(O)C(O)C(O)C(O)C(=O)NNc1ccccc1 (centres undefined),106%,90.5%,70.6%,110%,67%,77.1%,69.7%,59.6%,101%,49.7%,99.1%,96.4%,84.6%,96.5%,99.5%,80%,99.4%,91.2%,84.2%
CCCCCCCCCCCC[n+]1ccc(CCCCCCCCC)cc1,-48.1% (active),-70.9% (active),-19.4% (active),–,-80.7% (active),23.4%,-25.4% (active),-34.9% (active),-44.7% (active),-32% (active),-54.6% (active),-80.4% (active),-16.8% (active),-79.1% (active),-18.9% (active),-79.5% (active),-85.3% (active),-7.56% (active),35.8%
N=C1C=C(N)C(=O)c2ccccc21,-53.6% (active),-66.9% (active),-86.3% (active),-67.5% (active),-81.6% (active),-47.7% (active),–,3.15% (active),-25% (active),1.77% (active),5.15% (active),-20.1% (active),-85.8% (active),-99.6% (active),-87% (active),–,-87.6% (active),–,-76.4% (active)
CCCCC(C=O)(C=C=C(C)C)CC (centres undefined),111%,102%,93.4%,104%,99.3%,98.2%,82%,88.5%,97%,108%,98%,98.5%,98.3%,96.5%,98%,110%,107%,112%,106%
Cc1cc(C)c(C#N)c(Sc2nc(C)c([N+](=O)[O-])c(C)c2C#N)n1,69.4%,47.4%,39.3%,75.2%,39.3%,0.956% (active),110%,–,39.7%,22.7%,48.7%,77.2%,90.1%,66.6%,81.3%,–,68.6%,118%,77.9%
N#CC1c2ccccc2C=CN1C(=O)CCCl (centres undefined),94.1%,107%,60.6%,14.9%,-6.33% (active),–,132%,8.12% (active),81.3%,5.98% (active),24.3%,–,108%,108%,97.2%,95.3%,–,104%,102%
Oc1c(C(Nc2ccccc2)c2ccccc2)ccc2cccnc12 (centres undefined),48%,54.6%,36.9%,49.4%,42.9%,29.1%,78.7%,17.7%,21.2%,27.3%,37.3%,19.8%,59.5%,33.2%,40.5%,41.3%,–,70.4%,16.8%
OCCOSCCO,106%,111%,96.3%,100%,91.2%,101%,120%,107%,104%,90.1%,133%,106%,99.5%,102%,117%,–,120%,115%,113%
Oc1c(Cl)cc(Cl)cc1C=NCC1CCC(CN=Cc2cc(Cl)cc(Cl)c2O)CC1 (centres undefined),92.9%,86.3%,45.8%,–,101%,91.7%,113%,59%,78.1%,52.3%,76.7%,90%,114%,75.2%,88.5%,69.6%,83.5%,92.7%,85.2%
CCCCCCCCCCCCCCCCCC1=NCCCN1CCO,111%,96.8%,93.4%,116%,112%,105%,–,97.4%,102%,95.6%,103%,101%,98.5%,112%,97.6%,–,114%,101%,105%
COc1cc2c(c(OC)c1OC)-c1ccc(NCc3ccccc3)c(=O)cc1[C@@H](NC(C)=O)CC2,19.2%,20.3%,34.4%,26%,28.8%,28.8%,-17.3% (active),10.1%,3.29% (active),2.36% (active),8.4% (active),14.5%,41.8%,29.6%,-6.57% (active),–,–,17.3%,66.4%
CC(=O)Nc1ccc(C(=O)CCl)cc1,96.6%,90.6%,54.2%,43.8%,-58% (active),38.6%,99.8%,-49.9% (active),73.6%,-17.9% (active),25.2%,92.1%,94.5%,60.6%,–,93.2%,-21.6% (active),19%,84.5%
CCCCCCCCCCCC(=O)OC(C)C(=O)NCCCC (centres undefined),108%,102%,94.5%,90.8%,116%,99.1%,–,101%,87.7%,85.7%,104%,100%,107%,108%,102%,107%,107%,101%,101%
CC1CC(C)(C)OB(OC(C)CC(C)(C)OB2OC(C)CC(C)(C)O2)O1 (centres undefined),103%,101%,90.9%,93.6%,108%,105%,118%,104%,99.2%,96.9%,100%,102%,103%,111%,–,107%,76.6%,121%,101%
COc1cc(OC)c(/C=C/c2c3ccccc3cc[n+]2C)c(OC)c1,20.4%,14.2%,75.5%,42.1%,71.5%,67.8%,36.6%,18.2%,14.7%,-18.2% (active),6.51% (active),5.21% (active),56.5%,24.9%,35%,13.2%,–,46.3%,96.6%
CC(=O)c1ccc2c(c1)CCc1ccccc1-2,110%,109%,105%,99.9%,108%,101%,63.1%,109%,114%,103%,108%,109%,88.9%,98.8%,101%,119%,125%,103%,119%
O=C1CSC(=S)N1Cc1cccnc1,85.8%,103%,71%,9.3% (active),97.2%,63.9%,–,12.9%,51.4%,-10.3% (active),9.56% (active),53.8%,106%,91.7%,106%,114%,99.2%,114%,106%
CCCCCCCCCCCCCCCC[N+]1(C)CCCC1c1cccnc1 (centres undefined),98.1%,44.5%,91.3%,49.7%,85.6%,92.9%,–,38.7%,33%,42.7%,21%,38.4%,48.4%,47.1%,60.5%,–,38.3%,80.2%,87.8%
